SENP6 block = inhibitors of human SENP6 protease | Q9GZR1 | Recombinant SENP6 catalytic domain, aminoluciferin luminescence | inhibition, % at 10 µM | hit rate 1.8% among 330,000;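 active = inhibition above about 50% at the single tested dose, limit read from the data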
PPC-1+TRAIL kill = compounds killing PPC-1 cancer cells with TRAIL present (potentiator screen, no TRAIL-free arm) | PPC-1 cells + TRAIL, ATPLite viability luminescence | cell killing (% activity), % at 4 µM or 5 µM | hit rate 0.41% among 220,000 | AID 1443;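 active = cell killing above 50% in the first pass at 4 µM, then a duplicate retest at 5 µM averaging 50% or more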
SENP8 block-1 = blocks the human protease SENP8 | AID 2540 | inhibition, % at 10 µM | Q96LD8 | purified SENP8, Z-RLRGG-aminoluciferin cleavage, luminescence | hit rate 1.2% among 330,000; in the data active = inhibition above about 50%
Target sequence (Q96LD8 whole entry, looked up): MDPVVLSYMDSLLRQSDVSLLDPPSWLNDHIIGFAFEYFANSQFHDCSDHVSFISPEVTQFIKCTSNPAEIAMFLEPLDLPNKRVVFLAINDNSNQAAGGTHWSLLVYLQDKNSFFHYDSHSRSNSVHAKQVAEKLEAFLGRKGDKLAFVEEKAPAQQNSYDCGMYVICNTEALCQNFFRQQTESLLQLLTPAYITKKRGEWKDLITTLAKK
SENP7 inh = SENP7 protease inhibition; Q9BQF6; recombinant SENP7, Z-RLRGG-aminoluciferin luminescence, 40 min; inhibition, % at 5 µM; hit rate 1.5% among 330,000;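 active = inhibition above about 50% at the single test dose, limit read from the data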
Target sequence (Q9BQF6 706-1050 limits assumed): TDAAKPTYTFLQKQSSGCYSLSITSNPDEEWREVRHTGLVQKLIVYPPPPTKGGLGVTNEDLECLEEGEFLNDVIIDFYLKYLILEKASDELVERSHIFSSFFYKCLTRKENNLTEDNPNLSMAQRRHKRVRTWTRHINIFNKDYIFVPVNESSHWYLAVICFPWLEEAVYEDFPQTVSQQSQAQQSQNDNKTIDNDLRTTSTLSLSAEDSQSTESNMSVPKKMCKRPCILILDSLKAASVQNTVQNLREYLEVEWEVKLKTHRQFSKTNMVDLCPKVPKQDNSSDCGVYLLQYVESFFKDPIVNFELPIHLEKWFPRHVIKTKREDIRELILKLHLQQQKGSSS
SENP8 block-2 = SENP8 (human) protease inhibition; hit rate 0.64% among 360,000; Q96LD8; recombinant SENP8, Nedd8 substrate fluorescence; inhibition, % at 20 µM; in the data active = inhibition mostly above about 40%, no sharp cut-off; inactive = mostly below about 27%
C8 TRAIL sens = sensitizes caspase-8 expressing cells to TRAIL; NB7+C8 cells + TRAIL, ATPlite viability luminescence; AID 624354; hit rate 1% among 360,000; inhibition (viability loss, TRAIL sensitization), % at 10 µM;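 active = compounds causing at least 50% loss of cell viability in the single-dose screen, relative to plate controls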
Each line names hits and unclear results; the compound was inactive in the other large screens. Rows were chosen to be rich in hits. Some 3% of all compounds tested hit in one or more screens of this group.

COCc1nc2oc3ccc(C)cc3c(=O)c2cc1C(=O)OC	none (no result: PPC-1+TRAIL kill)
Cc1ccc(S(=O)(=O)N2CCCCC2)cc1C(=O)OC1CCCCC1=O (stereo unspecified)	none (no result: PPC-1+TRAIL kill)
CCc1ccc(S(=O)(=O)/N=C2\C=C(Nc3ccc(O)cc3)C(=O)c3ccccc32)cc1	SENP6 block 89, SENP8 block-1 91, SENP7 inh 67, SENP8 block-2 101, C8 TRAIL sens 97 (no result: PPC-1+TRAIL kill)
COc1ccc(CN2CCN(CCc3ccccc3)C(CCO)C2)c(Cl)c1OC (stereo unspecified)	none (no result: PPC-1+TRAIL kill)
N#C/C(=C\c1cc([N+](=O)[O-])c(N2CCCCC2)cc1N1CCCCC1)c1nn(-c2ccccc2)c(N)c1C#N	SENP8 block-2 50
CCOc1ccc(N=Cc2ccc([N+](=O)[O-])cc2)c(O)c1	SENP8 block-2 41 (no result: SENP6 block, PPC-1+TRAIL kill, SENP8 block-1, SENP7 inh)
COc1ccccc1CC(=O)N1CCN(S(=O)(=O)c2ccccc2)CC1	none (no result: PPC-1+TRAIL kill)
Cc1cc(C)n2nc(C(=O)Nc3ccc4c(c3)OCCO4)nc2n1	C8 TRAIL sens 51 (no result: PPC-1+TRAIL kill)
Nc1ccccc1C(=O)N=Nc1[nH]c(N)c2ccccc12	C8 TRAIL sens 51
N#Cc1ccc(Oc2ccc(-c3nc4ccccc4nc3-c3ccccc3)cc2)cc1C#N	none
N#Cc1c(NC(=S)NC(=O)c2ccccc2)sc2c1CCC2	none
CC(C)C(NC(=O)CCNC(=O)c1ccccc1Cl)c1nc2ccccc2[nH]1 (stereo unspecified)	none (no result: PPC-1+TRAIL kill)
CCCCN(C(=O)C1CSC2(C)CCC(=O)N12)c1c(N)n(CC(C)C)c(=O)[nH]c1=O (stereo unspecified)	none (no result: PPC-1+TRAIL kill)
Cc1cc(S(=O)(=O)N2CCN(CC(=O)NCCc3cccs3)CC2)ccc1Br	none (no result: PPC-1+TRAIL kill)
CCN1C(=O)/C(=C2\C=Cc3ccccc3N2CC)SC1=S	SENP8 block-2 46.2
Cc1ccccc1CC(=O)Nc1ccc(S(=O)(=O)N2CCN(C)CC2)cc1	none (no result: PPC-1+TRAIL kill)
CCCc1cc(=O)oc2c3c(c4c(c12)OC(C)(C)C=C4)OC(C)C(C)C3O (stereo unspecified)	C8 TRAIL sens 78.3
COC(=O)c1cc(C(=O)OCC(=O)c2ccc3c(c2)NC(=O)CO3)cc([N+](=O)[O-])c1	none (no result: PPC-1+TRAIL kill)
NC(=O)c1ccc(NC(=O)COC(=O)c2ccc(Br)o2)cc1	none (no result: PPC-1+TRAIL kill)
Cc1cccc(NC(=O)c2ccoc2C)n1	none
COc1ccc(/C=C/c2cc(-c3ccc(C)cc3)o[n+]2C)cc1	C8 TRAIL sens 74.0
COC(=O)c1ccccc1NC(=O)Nc1ccc(C(=O)N2CCCC2)cc1	none
CC(C)(C)OC(=O)NCCCC[C@H](NC(=O)c1nc[nH]c1C(=O)NC(c1ccccc1)c1ccccc1)C(=O)OC(C)(C)C	C8 TRAIL sens 53.3
CN(C)c1cccc(C(=O)N/N=C/c2ccsc2)c1	C8 TRAIL sens 57.6
COc1ccc(C2=Cc3ccc(OC(C)=O)cc3OC2)cc1	none (no result: SENP6 block, PPC-1+TRAIL kill, SENP8 block-1, SENP7 inh)
COc1ccc(OC)c(S(=O)(=O)NCC(c2ccco2)S(=O)(=O)c2ccccc2)c1 (stereo unspecified)	none (no result: PPC-1+TRAIL kill)
Cc1[nH]n(-c2ccccc2)c(=O)c1C(c1ccc(C(=O)O)cc1)c1c(C)[nH]n(-c2ccccc2)c1=O	SENP8 block-2 71
O=C(Nc1nc2cc3c(cc2s1)OCCO3)c1cccc(N2C(=O)CCC2=O)c1	PPC-1+TRAIL kill 67
Oc1ccc(N=Cc2ccc(O)c(O)c2)cc1	SENP8 block-2 62
Cc1nc2nc(-c3ccc(Cl)cc3)cn2nc1C	SENP6 block 69, SENP8 block-1 62
C/C(=C\C(=S)Nc1ccccc1)Nc1cccc2ccccc12	SENP6 block 83.2, SENP8 block-1 71.4
C=CC(=O)N1C/C(=C/c2ccc(F)cc2)C(=O)/C(=C\c2ccc(F)cc2)C1	C8 TRAIL sens 92.6 (no result: SENP6 block, PPC-1+TRAIL kill, SENP8 block-1, SENP7 inh)
Cc1cc(C(=O)CCC(=O)N(C)CC(=O)Nc2c(Cl)cccc2Cl)c(C)s1	none (no result: PPC-1+TRAIL kill)
COc1cccc(-c2cc(C(=O)NCC3CCCO3)c3cc(C)cc(C)c3n2)c1 (stereo unspecified)	none (no result: PPC-1+TRAIL kill)
CC(C)=CCC[C@H](C)C[C@@H]1CC2=C(C(=O)OC(C)(C)O2)[C@H](c2ccc(Cl)cc2)O1	none (no result: SENP6 block, PPC-1+TRAIL kill, SENP8 block-1, SENP7 inh)
CC(C)N=c1cc2n(-c3ccc(Cl)cc3)c3ccccc3nc-2cc1Nc1ccc(Cl)cc1	C8 TRAIL sens 80.6 (no result: PPC-1+TRAIL kill)
Nc1cccc(C(=O)OCC(=O)Nc2cccc3c2C(=O)c2ccccc2C3=O)c1	none
CC(C)Sc1ccc(C(=O)Nc2ccc(F)cc2F)cn1	SENP6 block 70.4, SENP8 block-1 55.6, SENP7 inh 68.3
Cc1scc(C(=O)N/N=C/c2ccsc2)c1C	PPC-1+TRAIL kill 54.3, C8 TRAIL sens 62.1
O=C(Nc1ccc(NC(=O)c2ccccc2F)cn1)c1ccco1	C8 TRAIL sens 54.3 (no result: PPC-1+TRAIL kill)
COc1cc(NC(=O)c2cc(-c3ccc4c(c3)OCO4)on2)cc(OC)c1OC	none (no result: PPC-1+TRAIL kill)
CCOC(=O)c1ccc(N/C=C\C(=O)c2cccc(OC)c2)cc1	SENP8 block-1 66, SENP7 inh 86
CCC(C(=O)O/N=C(\N)c1ccccc1)c1ccccc1 (stereo unspecified)	C8 TRAIL sens 71
N#CC(C#N)=C1SC(=Nc2ccccc2)C(=Nc2ccccc2)N1c1ccccc1	C8 TRAIL sens 92 (no result: SENP6 block, PPC-1+TRAIL kill, SENP8 block-1, SENP7 inh)
CC(=O)c1ccc(N/C=C/C(=O)c2ccc(Br)cc2)cc1	none (no result: PPC-1+TRAIL kill)
COc1ccccc1Cn1c(=S)[nH]c2cc(C(=O)N3CC(C)CC(C)C3)ccc2c1=O (stereo unspecified)	none (no result: SENP6 block, PPC-1+TRAIL kill, SENP8 block-1, SENP7 inh)
Cc1ccc2nc(C)cc(C(=O)N3CCCC(N4CCN(c5ccccc5C)CC4)C3)c2c1 (stereo unspecified)	none (no result: PPC-1+TRAIL kill)

Assay outcomes from PubChem BioAssay.
